HT1080 IDH1KD tx – qHTS for induction of synthetic lethality in tumor cells producing 2HG: qHTS for the HT-1080-IDH1KD cell line; Potency, µM (doses to about 46.1 µM), for inactives: top-dose activity, negative = toxicity, actives largely listed as cytotoxic; HT-1080 IDH1 knockdown viability, ATP luminescence, 48 h; actives 2% (n = 360,000); AID 686971, 2013;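 further: 0% = DMSO wells and -100% = cell-free medium wells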
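HT-1080-IDH1KD cells (IDH1 knocked down), 750/well in RPMI with 5% FBS, treated with compound 48 h at 37 degrees C. Viability by CellTiter-Glo luminescence, normalised to DMSO and no-cell wells; concentration-response curves classed.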
TGFb inhibitor – qHTS for Inhibitors of TGF-b; HepG2 CAGA-GFP TGF-b/SMAD3 reporter, GFP fluorescence, 18 h; TGF-beta stimulated, 500 pg/mL final; Potency, µM (titrated, usually from 46.1 µM), without a hit: top-dose activity, negative = inhibition, hits mostly inhibitors; actives 1.2% (n = 410,000); further: on the % scale 0 is the no-effect control and ±100 the full control effect; nearly all actives have a fitted effect of over 65% in size
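Read-out: total well GFP (ex488/em500-530) summed from mean per-cell fluorescence. Cells: HEPG2 CAGA-GFP, 1% FBS DMEM, 18 h at 37 degrees C with 500 pg/mL final TGF-beta. Unstimulated wells served as the full-inhibition control; stimulated DMSO wells = 0%.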
HepG2 tox – qHTS for Inhibitors of TGF-b: Cytotox Counterscreen. actives 0.76% (n = 410,000). HepG2 CAGA-GFP viability, ATP luminescence, 18 h. Potency, µM (titrated, usually from 46.1 µM), without a hit: at the top dose activity change, negative = cytotoxicity, hits mostly cytotoxic. AID 588856, 2011
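CellTiter-Glo luminescence gave cytotoxicity after 18 hours at 37 degrees C. The cells were HepG2 CAGA-GFP in 1% FBS DMEM, stimulated with 500 pg/mL TGF-beta after compound addition. %Activity was normalised to no-cell wells (complete cell-killing) and DMSO (no toxicity), and curves were fitted and classified.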
HT1080NT lethal – qHTS for induction of synthetic lethality in tumor cells producing 2HG: qHTS for the HT-1080-NT fibrosarcoma cell line. HT-1080-NT fibrosarcoma viability, CellTiter-Glo ATP luminescence, 48 h. Potency, µM (top dose mostly 46.1 µM), for the others: at the highest dose activity, negative = less viability, most hits filed as cytotoxic. actives 1.6% (n = 360,000). AID 686970, 2013;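 further: NT is the 2HG producing partner of a matched IDH1 knockdown line; 0% = DMSO-treated cells and -100% = media-only wells without cells; nearly all actives have a fitted effect of over 55% in size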
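Fibrosarcoma NT cells, 750 per well in 5% FBS RPMI, were exposed to compound for 48 hours. Viability: CellTiter-Glo luminescence.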
TDP1 cell noCPT – qHTS for Inhibitors of human tyrosyl-DNA phosphodiesterase 1 (TDP1): qHTS in cells in absence of CPT. Potency, µM (series often up to 46.2 µM), for inactives: top-dose activity change, negative = growth inhibition, actives largely listed as inhibitors. actives 15% (n = 420,000). DT40 Tdp1-/- hTDP1 cells, no CPT, ATP luminescence, 48 h. AID 686978, 2013; further: on the % scale 0 is the no-effect control and ±100 the full control effect; nearly all actives have a fitted effect of over 55% in size
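Cells were dispensed at 400 per well, compounds added by pin tool, plates incubated ≥48 hr at 37 °C, then CellTiter-Glo added for 30 min at room temperature before luminescence reading. Line: DT40 Tdp1-/- complemented with hTDP1; camptothecin omitted.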
DT40 TDP1 CPT – qHTS for Inhibitors of human tyrosyl-DNA phosphodiesterase 1 (TDP1): qHTS in cells in presence of CPT; actives 12% (n = 420,000); chicken DT40 Tdp1-/-;hTDP1 cells + 20 nM CPT, ATP luminescence, 48 h; Potency, µM (doses to about 46.2 µM), inactives show top-dose activity change, negative = growth inhibition, most hits filed as inhibitors; further: on the % scale 0 is the no-effect control and ±100 the full control effect; nearly all actives have a fitted effect of over 55% in size
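Chicken DT40 Tdp1-/- cells stably complemented with human TDP1 were seeded at 400 cells/well in medium containing 20 nM camptothecin, exposed to pin-transferred compounds, and grown at 37 °C for at least 48 hr. Viability was read as ATP luminescence.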
Numbers without * were called inactive; ? = inconclusive; . = not tested or not shown; [ ] = dose if it differs, or a comment. Most compounds without a hit are left out; they make up all but 17% or so of the library. The call rests on the fitted dose curve; in most records, active means well fitted curve in the direction sought with a large enough effect; inconclusive means small, poorly fitted or top-dose-only effect, or another doubt; inactive means no such curve, though single readings can be large; an effect the other way counts as inactive or inconclusive. Potency means the concentration at half of the fitted maximal effect.

SMILES | HT1080 IDH1KD tx | TGFb inhibitor | HepG2 tox | HT1080NT lethal | TDP1 cell noCPT | DT40 TDP1 CPT
CCCCNc1nc2c(-c3cccc(Br)c3)nnn2c2ccccc12 | . | 26.9% | 0.4% | . | -20.0% | 1.4%
CC(C)(C)c1ccc(/C=N/NC(=O)C2CCCC2)cc1 | -22.8% | -17.4% | -23.1% | -7.7% | 13µM* | 20.6µM*
CC(C)NC(=O)c1ccccc1NS(=O)(=O)c1ccc(Br)s1 | -29.3% | ? | -6.3% | ? | 20.6µM* | ?
Cc1cccc(C)c1NC(=S)N1CCCN(Cc2ccc(F)cc2)C1 | -14.0% | -11.6% | -1.6% | -26.5% | ? | 0.4%
O=C(NNC(=O)c1cc2ccccc2[nH]1)OCc1ccccc1 | . | 4.5% | 14.6% | . | . | .
COc1ccc(-c2c(C)nn3c(N)c(C#N)cnc23)cc1OC | -17.8% | -14.5% | -1.0% | -4.6% | 13µM* | 7.31µM*
CC(=O)c1c(C)[nH]c(C(=O)OCC(=O)Nc2ccccc2Cl)c1C | -18.4% | -26.8% | -24.5% | -29.8% | 14.6µM* | 16.4µM*
O=C(Cn1c(-c2cccs2)cc2cc(F)ccc21)NCCCN1CCN(c2ccccc2F)CC1 | . | ? | -36.2% | . | 20.6µM* | 20.6µM*
COc1ccc(C(=O)Nc2nc3n(n2)C(c2ccccc2)C=C(c2ccccc2)N3)cc1 (configuration not stated) | . | 24.7% | 7.0% | . | ? | 18.4µM*
COc1ccc(-n2cc(CNC(C)c3ccncn3)c(-c3cccc(F)c3)n2)cc1 (configuration not stated) | -13.6% | -15.3% | 1.5% | -12.0% | 25.9µM* | ?
O=C(CSc1nc2c([nH]c3ccccc32)c(=O)n1-c1ccc(F)cc1)N1CCc2ccccc21 | . | -15.2% | -2.8% | . | ? | 0.3%
CCn1c(SCC(=O)N2CCOCC2)nc2sc3c(c2c1=O)CCCC3 | -8.5% | 17.0% | -3.8% | -0.6% | 18.4µM* | ?
CCCCN(C)c1nc2c(S(=O)(=O)c3ccc(CC)cc3)nnn2c2ccc(Cl)cc12 | . | 9.0% | -0.6% | . | 10.3µM* | 11.6µM*
O=C(c1cnccn1)N1CCC2(CCN(Cc3nccs3)CC2)CC1 | . | . | . | . | -0.7% | 7.2%
CCOc1ccc(-c2cc(C(=O)NCCc3ccc(OC)c(OC)c3)c3c(-c4ccc(F)cc4)[nH]nc3n2)cc1 | . | ? | -30.1% | . | ? | ?
Cc1cc2oc(=O)cc(CN3CCN(c4ccccc4)CC3)c2cc1Cl | 2.8% | -13.6% | -17.0% | 4.5% | -4.0% | -1.8%
COc1cc(Cl)c(C)cc1NC(=O)CSCc1nc(-c2ccc(OC)c(OC)c2)no1 | . | -1.4% | -21.5% | . | 16.4µM* | 20.6µM*
CCCCC(=O)N(C)c1c(CC)nc2c(OCc3cccc(Cl)c3)cccn12 | ? | 4.2% | -8.4% | ? | 23.1µM* | ?
CN(C)c1ccc(NC(=O)c2cccc([N+](=O)[O-])c2)c2ccccc12 | -2.1% | 14.4% | 1.2% | -4.6% | ? | -18.4%
COc1ccc(N2CCc3c(C)nc4c(OC)cc(OC)cc4c32)cc1 | 23.1µM* | -11.6% | -19.7% | ? | 14.6µM* | 23.1µM*
CCCCNC(=O)c1c(C)oc2ncn(CC(C)C)c(=O)c12 | . | 0.2% | -7.2% | . | ? | -25.8%
Cc1ccc2[nH]c(=O)c(CN(CC3CCCO3)C(=O)c3ccncc3)cc2c1 (configuration not stated) | 0.7% | 3.4% | -1.4% | -1.3% | -15.2% | 0.6%
Cc1ccc(S(=O)(=O)N2CCOCC2)cc1NS(=O)(=O)c1ccc(F)c(F)c1 | -0.6% | 0.0% | 1.9% | -0.1%[9.24 µM] | -12.8% | -13.9%
Cc1ccc(S(=O)(=O)Nc2cc(Cl)c(O)c3ncccc23)cc1 | ? | 6.31µM* | 2.82µM* | -22.6% | 5.17µM* | 2.31µM*
Cc1ccc(NC(=O)c2cc(-c3ccccc3)nn2-c2ccccc2)c(Br)c1 | 14.2% | -1.9% | 1.8% | 21.8% | ? | 14.6µM*
SMILES | HT1080 IDH1KD tx | TGFb inhibitor | HepG2 tox | HT1080NT lethal | TDP1 cell noCPT | DT40 TDP1 CPT
COc1cc(Cn2c3ccc(NC(=O)NCc4ccc(F)cc4)cc3c(=O)n2C)ccc1F | ? | ? | 4.6% | ? | 5.17µM* | 5.8µM*
CCN(CC)CCCN(Cc1cc2cc3c(cc2[nH]c1=O)OCCO3)C(=O)Nc1ccccc1 | -14.4% | 20.9% | -11.9% | -9.1% | ? | ?
COC(=O)c1ccc(S(=O)(=O)N2CCc3ccccc32)cc1 | 9.2µM* | -5.0% | -2.2% | ? | ? | -77.5%
CCCC(=O)N/C(N)=N/c1nc(C)c2cc(C)ccc2n1 | -15.6% | 5.7% | -13.2% | 1.7% | 23.1µM* | 18.4µM*
CC(=O)c1ccc(NC(=O)c2cc(C3CC3)nc3c2c(C)nn3-c2ccc(C)cc2)cc1 | . | -0.5% | -2.8% | . | -26.7% | -25.0%
COc1ccc(Oc2ncc3nc(-c4cc(F)cc(F)c4)c(=O)n(C)c3n2)cc1 | . | . | . | . | -22.5% | -3.1%
Cc1cc(S(=O)(=O)Nc2ccc(C(=O)NCC(c3ccco3)N(C)C)cc2)ccc1F (configuration not stated) | 1.4% | ? | 1.9% | 2.6% | -19.9% | -5.4%
COc1ccc2[nH]cc(CCNc3ccnc(-c4ccc(C(=O)N(C)C)cc4)n3)c2c1 | . | . | . | . | 11.6µM* | 11.6µM*
COc1ccc(CNC(=O)c2cccc3c(-c4cccc(C(N)=O)c4)coc23)cc1OC | 5.8µM* | -8.5% | -30.6% | ? | 5.17µM* | 3.66µM*
Cc1ccc(OCc2nc(-c3ccccn3)n[nH]2)cc1 | -14.7% | -41.7% | -15.5% | -10.2% | 4.61µM* | 3.26µM*
COc1ccc(NS(=O)(=O)c2ccc(NC(=O)C3CC3)cc2)cc1 | 2.1% | -8.8% | 18.2% | -1.2% | 9.2µM* | 8.2µM*
CN(C)c1ccc(-c2csc(C(C)(O)c3ccccc3)n2)cc1 (configuration not stated) | ? | 8.5% | -4.7% | -0.9% | 16.4µM* | 14.6µM*
